Consider ten compounds from PubChem BioAssay (NCATS).

SMILES strings stand for the structures. Results filed as inconclusive are left out. Where a call stands in place of a potency, no number is given. Active and inactive are the calls of the source. Calls follow the shape of the dose curve; as a rule, active = well fitted inhibition curve with a large enough effect; inconclusive = small, poorly fitted or top-dose-only effect; inactive = no such curve, though single readings can be large or run the other way.

The target in the assay is Retinaldehyde dehydrogenase 3 (Homo sapiens) (UniProt P47895). Kind of assay: qHTS for Inhibitors of the Aldehyde Dehydrogenase Family (ALDH1A3) Primary screen (AID 2061315). As to conditions: ALDH inhibition qHTS; series mostly up to 56 µM.
As for `CCCCNc1ncc(C(=O)NCc2ccc(-n3ccnc3)cc2)c(NC2CCC(O)CC2)n1` (stereo not given), the Potency result is “inactive”.

For the compound `COC(=O)C(CC1(O)c2ccccc2N2C(=O)C(CC(C)C)NC21)n1cnc2ccccc2c1=O` (stereo not given), the Potency result is “inactive”.

On to `O=C1NCc2nc3ccccc3c(=O)n2C1Cc1c[nH]c2ccccc12` (stereo not given), for which the Potency result is “inactive”.

For `C=C(C)[C@H]1C[C@@H](O)C(=C)CC[C@@H](O)C(=C)[C@@H](O)C1`, the Potency entry is “inactive”.

`COC(=O)C(C)C1CCC2(C)C(=O)C=CC(C)(O)C2C1O` (stereo not given): the Potency result was “inactive”.

Turning to `Cc1ccn(-c2cc(Cl)ccc2[C@@H](Oc2cc(-c3ccc(C[C@H](N)C(=O)O)cc3)nc(N)n2)C(F)(F)F)n1`, the Potency result was “inactive”.

For `CC(=O)OC[C@]12[C@@H](OC(=O)c3ccoc3)C[C@@H]3[C@@H](OC(C)=O)[C@]1(OC3(C)C)[C@@](C)(O)C[C@H](OC(=O)c1ccoc1)[C@@H]2OC(=O)c1ccoc1`, the Potency result was “inactive”.

Regarding `COc1cc(O)c2c(c1)C1=C[C@H](O)[C@@H](O)C[C@]1(C)OC2=O`, the Potency result is “inactive”.

For `CCNC(=O)Nc1ccc(-c2nc3c(c(N4CCOC[C@@H]4C)n2)CCN(c2ncccn2)C3)cc1`, the Potency result was “inactive”.

Regarding `CC(=O)O[C@@H]1C[C@H](O)[C@@]23CO[C@H](O)[C@]1(C)C2C[C@@H](O)[C@]1(C)C3C(=O)[C@H](OC(C)=O)[C@@]2(C)[C@H](c3ccoc3)C[C@H]3O[C@]321` (stereo not given in full), the Potency result is “inactive”.
